This is part of a sample that, as a whole, favours compounds with a hit. Of some 83,000 tested, about 20% had one in any assay.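 The endpoint reported here, percent growth, reads 100 for growth as untreated, 0 for no net growth and -100 for all cells dead.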 A number with no mark means an inactive call. Rule for the calls: active = growth percent below 10; inactive = the rest.

The test system of this test is NCI-H23 lung. Put plainly: NCI-60 one-dose screen, 48 h (100 = growth as untreated, 0 = no growth, -100 = all killed). Conditions: 10 µM unless noted.
Take `NCCNc1nc2ccccc2c2c(=O)c3cc(F)cc(Cl)c3sc12`: the growth was 75.4%.
Take `C=C1C(=O)O[C@H]2[C@H]1CC/C(COC(=O)/C=C\C(=O)O)=C\CC[C@@]1(C)O[C@@H]21`: the growth was 98.9%.
Regarding `COc1ccccc1C(=O)/C=C/c1ccccc1`, the growth was 83.4%.
Take `Cn1cc([C@@H]2Nc3ccc4[nH]ncc4c3[C@H]3[C@H]4CCC(C4)[C@H]32)c(C(F)(F)F)n1`: the growth was 90.6%.
In the case of `N#Cc1c(N)nc2c(c1N)C(c1ccc(F)cc1)c1ccc(N)cc1O2` (stereo not drawn), the growth was 117%.
The value for `O=C(CN1C=NC2C(N3CCOCC3)=NC=NC21)c1ccc(Br)cc1` (stereo not drawn) was 99.2%.
The value for `CCCCN1CCN(c2ccc3nc(-c4ccc5nc(-c6ccc(OCC)cc6)[nH]c5c4)[nH]c3c2)CC1` was 64.1%; that for `CCN(CCO)CCNc1ccc(C)c2sc3cc(Cl)ccc3c(=O)c12` was 59.6%; that for `Cc1nn(-c2nc3ccccc3[nH]2)c2c1C(c1ccc(OCC(N)=O)cc1)CC(=O)N2` (stereo not drawn) was 103%.
The value for `COC(=O)/C(CCC=C(C)C)=C1\[C@@H](OC(C)=O)C[C@@]2(C)[C@H]1C[C@@H](O)[C@H]1[C@@]3(C)CC[C@H](NCCO)[C@@H](C)[C@@H]3CC[C@@]12C` was 97.7%.
Consider `CCCc1c(C)c2sc(=O)[nH]c2[nH]c1=O`, for which the growth was 104%.
Take `O=C(/C=C/c1ccc(Cl)cc1)c1ccc(Nc2nc(NCCO)nc(Nc3ccc(Cl)cc3)n2)cc1`: the growth was 87.6%.
Consider `COc1cccc2c(=O)c3c(sc12)c(NCCCNCCO)nc1ccccc13`, for which the growth was 63.1%.

(Values after PubChem BioAssay (NCI).)
